From PubChem BioAssay AID2599 (Sanford-Burnham Center for Chemical Genomics, 2010)
The campaign covered roughly 330,000 compounds. About 5,800 (1.8%) were called active. For the sample, actives were picked, then their nearest neighbours and some compounds at random. Values without a mark were called inactive.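 Rule for the calls: active = inhibition above about 50% at the single tested dose (limit read from the data); inactive = the rest.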

Each molecule was assayed against Sentrin-specific protease 6 (Homo sapiens) (UniProt Q9GZR1) (assay: inhibition of human SENP6 catalytic domain – biochemical, luminescence, uHTS, primary screen (AID 2599;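 note: plate controls were DMSO wells with enzyme for no effect and DMSO wells lacking enzyme for full effect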)). Conditions: Recombinant SENP6 catalytic domain, aminoluciferin luminescence; at 10 µM; active compounds read high.
Chain of Sentrin-specific protease 6 (Homo sapiens) (Q9GZR1 628-1112 limits assumed): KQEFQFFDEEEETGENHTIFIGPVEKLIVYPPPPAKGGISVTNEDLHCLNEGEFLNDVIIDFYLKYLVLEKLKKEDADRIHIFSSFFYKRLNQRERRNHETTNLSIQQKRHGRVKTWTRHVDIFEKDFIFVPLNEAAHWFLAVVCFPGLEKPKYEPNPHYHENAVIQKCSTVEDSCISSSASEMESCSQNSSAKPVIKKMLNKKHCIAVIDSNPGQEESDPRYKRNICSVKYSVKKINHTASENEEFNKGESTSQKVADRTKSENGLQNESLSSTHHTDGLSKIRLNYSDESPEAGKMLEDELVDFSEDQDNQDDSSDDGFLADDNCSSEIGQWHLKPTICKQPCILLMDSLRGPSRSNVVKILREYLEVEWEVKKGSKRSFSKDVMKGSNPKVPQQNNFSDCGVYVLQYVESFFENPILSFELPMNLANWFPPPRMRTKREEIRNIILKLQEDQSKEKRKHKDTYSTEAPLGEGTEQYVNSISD
`COc1ccc(NC(=O)c2cn(-c3ccccc3)nc2SC)cc1` gave an inhibition of 0.083%.
With `Cc1ccc2c(c1)N(CC(=O)N(Cc1ccccn1)Cc1ccco1)C(=O)C(C(C)C)O2` (stereo not given) the inhibition was -1.99%.
In the case of `Cc1[nH]n(-c2ccc([N+](=O)[O-])cc2)c(=O)c1C=NCCN1CCN(C(=O)c2ccccc2F)CC1`, the inhibition is reported as 87% (active).
In the case of `CC(C)n1cnc2c(NCc3ccccc3)cc(OCC3CCN(C)CC3)cc21`, the inhibition is reported as 77.9% (active).
`CCc1ccc(Oc2coc3cc(O)ccc3c2=O)cc1` was tested, and the inhibition was 14%.
`COc1ccc(C(=O)Nc2cc(C)c(NC(=O)c3ccccc3OC)cn2)cc1` showed an inhibition of 37.3%.
In the case of `O=c1[nH]c(CN2CCOCC2)nc2cc(Cl)ccc12`, the inhibition is reported as 0.886%.
Molecule `Cc1ccc(NC(=O)C(=O)NCC2CCN(C(=O)c3cccc([N+](=O)[O-])c3)CC2)cc1` has an inhibition of 0.692%.
`COc1cc2c3c(c1)/C(=C1/SC(=S)NC1=O)C(=O)N3C(C)(C)C=C2C` was tested, and the inhibition was 24.2%.
For `C/C(=N\Nc1nncc2ccccc12)c1ccc(Cl)c([N+](=O)[O-])c1`, the inhibition was 1.2%.
In the case of `O=C(CN1C(=O)CC(c2ccccc2)=Nc2ccccc21)NC1CCCCC1`, the inhibition is reported as -12%.
With `Cc1[nH]n(C(N)=S)c(=O)c1N=Nc1ccc(Cl)cc1Cl` the inhibition was 96.1% (active).
`O=C(CC1C(=O)NCCN1Cc1ccc(-c2ccccc2)cc1)NCc1ccncc1` (stereo not given) showed an inhibition of -5.88%.
`N#Cc1cc([N+](=O)[O-])ccc1NCC1CCCO1` (stereo not given) showed an inhibition of -15.1%.
In the case of `COc1ccc(C(=O)Nc2ccccc2C(=O)N/N=C/c2ccc(O)c(OC)c2)cc1`, the inhibition is reported as 98.7% (active).
Work on `N=c1c2c3c(sc2ncn1N)CCCCC3` yielded an inhibition of -21.7%.
For `CCOC(=O)Cc1csc(SCC(=O)NC(C)C23CC4CC(CC(C4)C2)C3)n1` (stereo not given), the inhibition was -13.9%.
`COc1ccc(-c2cc3ccc(OCc4nn[nH]n4)cc3oc2=O)cc1` was tested, and the inhibition was 68.8% (active).
Molecule `CC(=O)N1CCN(C(=O)c2cccc(S(=O)(=O)Nc3ccc(C)cc3)c2)CC1` has an inhibition of -4.46%.
With `Cc1ccc(Nc2ncnc3c2cnn3C)c(C)c1` the inhibition was 14.7%.
With `COc1ccc(C2CC(c3cccs3)=NN2c2ccccc2)cc1` (stereo not given) the inhibition was -18.7%.
`O=C(Nc1ccccc1)c1cc2ccccc2[nH]1` was tested, and the inhibition was 86.2% (active).
`O=C1NNC(c2ccccc2)=N/C1=C\c1ccc(Cl)cc1` was tested, and the inhibition was 29.3%.
`Cn1c2ccccc2c2cc(/C=C(\NC(=O)c3ccccc3)C(=O)NCC(=O)O)ccc21` was tested, and the inhibition was -6.28%.
`CN(C)c1ccc(-c2nnc(-c3cccnc3)o2)cc1` was tested, and the inhibition was 14.7%.
Molecule `COc1ccc(OC)c(-c2csc(-c3cccs3)n2)c1` has an inhibition of -21.1%.
Molecule `Cc1cccc(CSc2nc3c(c(=O)n2C)SCC3)c1` has an inhibition of 21.2%.
Molecule `COc1cc(/C=C2\Oc3ccc(C#Cc4ccc(O)cc4)cc3C2=O)cc(OC)c1` has an inhibition of -11.5%.
`O=C1c2ccccc2NC(c2ccc(-c3cccc(Cl)c3)o2)N1O` (stereo not given) was tested, and the inhibition was 2.11%.
With `CN(Cc1nc2ccccc2s1)C(=O)c1ccc(F)cc1` the inhibition was 2.3%.
With `Cc1ccn2cc(-c3nonc3C)cc2c1` the inhibition was 53.2% (active).
Molecule `COc1cccc(NC(=O)c2cc(S(=O)(=O)N3CCc4ccccc43)cn2C)c1` has an inhibition of 3.36%.
`COc1cc(NC(=S)N2CCCC(C)C2)c(OC)cc1Cl` (stereo not given) gave an inhibition of 1.77%.
In the case of `Cc1onc(C(=O)Nc2ccc3c(c2)OCO3)c1[N+](=O)[O-]`, the inhibition is reported as 0.864%.
For `O=C(COc1ccc(Cl)cc1)NCc1nnc(SCC(=O)NCC2CCCO2)o1` (stereo not given), the inhibition was -1.58%.
For `CCN1C(=O)c2cccc3c(N)ccc1c23`, the inhibition was 80.3% (active).
Work on `CCOC(=O)c1ccc(CS(=O)c2ccc(Cl)cc2)o1` (stereo not given) yielded an inhibition of -6.19%.
In the case of `COc1ccc(N2CCN(C(=O)c3ccc4c(Cl)c5c(nc4c3)CCCC5)CC2)cc1`, the inhibition is reported as -0.317%.
Work on `COc1ccc(-c2[nH]nc(-c3ccccc3)c2-c2nc3ccccc3[nH]2)cc1` yielded an inhibition of -1.01%.
Work on `O=C(OCc1ccc(Br)cc1)c1cccc(-c2nnc(-c3ccccc3)o2)c1` yielded an inhibition of -4%.
With `CN(c1ccc2nc3ccccc3c(=O)n2n1)C1CCCCC1` the inhibition was 93.7% (active).
`N#Cc1ccc(OCc2nnc(-c3ccc([N+](=O)[O-])cc3)o2)cc1` gave an inhibition of -4.94%.
For `COc1ccccc1-n1c(-c2cc(-c3ccco3)[nH]n2)n[nH]c1=S`, the inhibition was 8.36%.
Work on `O=[N+]([O-])c1ccc(N/N=C2/CCCCC2c2ccccn2)c([N+](=O)[O-])c1` (stereo not given) yielded an inhibition of -14.2%.
`CC1=NN(C(=O)CCc2ccccc2O)C(O)(C(F)(F)F)C1` (stereo not given) showed an inhibition of 13.7%.
Work on `CCCCCCC12CCC(C(=O)O)(CC1)CC2` yielded an inhibition of -27.4%.
In the case of `COc1cc(/C=N/NC(=O)c2ccc(N3CCCC3=O)cc2)ccc1O`, the inhibition is reported as -7.53%.
In the case of `Cc1c(Cl)c([N+](=O)[O-])nn1CC(=O)NCCCN1CCOCC1`, the inhibition is reported as -13.8%.
For `Fc1ccccc1-c1cc2cc3c(cc2cn1)OCO3`, the inhibition was 75.8% (active).
In the case of `Cc1ccnc(NC(=O)c2ccoc2C)c1`, the inhibition is reported as 88.3% (active).
`O=C(Cc1ccc(Cl)cc1)NCc1nc(-c2ccccc2)no1` was tested, and the inhibition was -9.63%.
In the case of `COc1ccc(C(C)NC(=S)NC2CCCCC2)cc1OC` (stereo not given), the inhibition is reported as -13.2%.
Work on `O=C(/C=C/c1ccc([N+](=O)[O-])o1)NNC(=O)c1ccc(F)cc1` yielded an inhibition of -1.45%.
With `Fc1cccc(Cl)c1COc1ccc(-c2nnco2)cc1` the inhibition was -29.1%.
Work on `Cc1ccc(/C=N/NC(=O)c2sccc2OCc2ccc(F)cc2)cc1` yielded an inhibition of -36.4%.
`OCCNc1nc(Nc2ccc(Cl)c(Cl)c2)nc2ccccc12` gave an inhibition of 13.5%.
`Cc1coc2cc3oc(=O)c(CCC(=O)O)c(C)c3cc12` showed an inhibition of 1.41%.
`Cc1ccc(NC(=O)CS(=O)CC(=O)N(c2ccccc2)C(C)C(=O)NC2CCCC2)cc1` (stereo not given) gave an inhibition of -5.91%.
`O=C(Nc1cccc([N+](=O)[O-])c1)c1ccc2c(c1)OCO2` was tested, and the inhibition was 66.7% (active).
`Cc1ccc(C(=O)COc2cccc(NC(=O)c3ccco3)c2)cc1` gave an inhibition of -16.4%.
`Cc1cccc2c(=O)n3c(nc12)CCCCC3` gave an inhibition of 9.44%.
`Cc1nn(CC(=O)Nc2ccc(F)cc2)c(=O)c2ccccc12` was tested, and the inhibition was -16.4%.
With `CC(=O)Nc1ccc(/C=C/C(=O)c2ccccc2)cc1` the inhibition was -17%.
With `Cc1cccc(NC(=O)c2ccc3ccccc3n2)n1` the inhibition was 77.2% (active).
In the case of `Cc1nc(NC(CC(C)C)C(=O)O)c2nc(C)oc2n1` (stereo not given), the inhibition is reported as 7.07%.
`COc1cc2ccccc2cc1C(=O)Nc1ccncc1` gave an inhibition of -5.66%.
Molecule `Cc1cnc(CN(C)C(=O)C2CCC(=O)N(CCc3cccc(F)c3)C2)[nH]1` (stereo not given) has an inhibition of 13.7%.
`CCOC(=O)Cc1ncccc1C(=O)Nc1ccc(OC)cc1` gave an inhibition of 10.7%.
`COc1ccc(NS(=O)(=O)c2cc(C(=O)Nc3ccccc3C(=O)O)ccc2C)cc1` showed an inhibition of -2.27%.
`COc1cccc(C(=O)CC(=O)C(=O)Nc2ccc([N+](=O)[O-])cc2C)c1` showed an inhibition of 3.79%.
In the case of `C=CCn1c(C)cc(C2=NNC(=NCC)SC2)c1C`, the inhibition is reported as 92.9% (active).
Molecule `O=C(Nc1cccc(NC(=O)c2cccc(F)c2)c1)c1ccccc1` has an inhibition of -18.8%.
`O=C(N/N=C\c1cccnc1)c1cc(-c2ccccc2)nc2c(Cl)cccc12` gave an inhibition of -10.9%.
`COc1cc(SC)ccc1C(=O)Nc1cc(C)ccn1` was tested, and the inhibition was 62.6% (active).
`Cc1cc(Nc2cccc(C)c2C)n2ncnc2n1` was tested, and the inhibition was -7.33%.
For `Cc1ccc(C)c(S(=O)(=O)N2CCN(C(=O)Nc3ccccc3)CC2)c1`, the inhibition was -12.7%.
`COc1ccc(C)cc1S(=O)(=O)Nc1cccc(Cl)c1Cl` showed an inhibition of -4.81%.
Molecule `C/C(=N/NC(=O)CCc1ccccc1)c1ccco1` has an inhibition of 12.1%.
For `CCCn1c(SCC(=O)Nc2c(C)cccc2C)nnc1C(C)C`, the inhibition was -9.77%.
With `CCc1ccc(C(=O)OCC(=O)NCC(F)(F)F)cc1` the inhibition was -1.8%.
Work on `CCCn1c(CCNc2nc(-c3ccc(OC)cc3)cs2)nc2ccccc21` yielded an inhibition of 1.04%.
In the case of `CC(C)Cn1c(N)c(C(=O)NCc2cccs2)c2nc3ccccc3nc21`, the inhibition is reported as 80.7% (active).
For `CC(C)Cc1cc(C(=O)NCCc2ccccc2)no1`, the inhibition was 13%.
In the case of `O=C(O)c1cc(Cl)c(Cl)cc1C(=O)Nc1cccc2ncccc12`, the inhibition is reported as 57% (active).
In the case of `COC(=O)c1scc(C)c1NC(=O)CSc1ccc(Cl)cc1`, the inhibition is reported as -3.94%.
In the case of `O=C(Nc1ccc(C2CC2(Cl)Cl)cc1)c1cccc([N+](=O)[O-])c1` (stereo not given), the inhibition is reported as 76.9% (active).
`COc1cccc(C(=O)Nc2ccc(NC(=O)c3ccco3)cn2)c1` was tested, and the inhibition was 64.1% (active).
`COc1ccc(OC)c(C(=O)c2coc3ccc(OC)cc23)c1` showed an inhibition of -18.1%.
In the case of `COCCn1nnnc1C(c1cc2ccc(OC)cc2[nH]c1=O)N1CCc2ccccc2C1` (stereo not given), the inhibition is reported as 72.7% (active).
`COc1ccc2cc(C(=O)C3CCCN(C(=O)c4sc(C)nc4C)C3)ccc2c1` (stereo not given) was tested, and the inhibition was -16.8%.
`CCOC(=O)CSC1=N/C(=C/c2ccc(-n3cncn3)cc2)C(=O)N1C(C)=O` was tested, and the inhibition was 4.91%.
With `Cc1c(C(=O)Nc2ccccc2)sc2nc3n(c(=O)c12)CCCCC3` the inhibition was -15.7%.
`N#Cc1ccccc1NC(=O)c1ccc2c(c1)OCO2` gave an inhibition of -12.5%.
`CCC1(CC)NC(=O)N(CC(=O)OCC(=O)c2cc(C)c(C)cc2C)C1=O` showed an inhibition of -10.6%.
Work on `CN(c1ccccc1)S(=O)(=O)c1cc(C(=O)Nc2nc3ccccc3[nH]2)ccc1Cl` yielded an inhibition of 0.946%.
